# Test results as given in PubChem BioAssay (EPA / NIEHS).
# Values joined by “and” are separate entries in the source; they are usually repeats but may differ in a detail not shown here. Equal values may be shown once. More than one record can exist for a structure, and the calls need not agree. Active and inactive are the calls of the source. Rule for the calls: active = hit-call score of the fitted dose curve at least 0.9, where 1 is the maximum; inactive = score below 0.9.
# Columns and labels:
# Conditions in all cases: mRNA level, 48 h; actives raise or lower the signal
# [1] = read-out: 3-Hydroxy-3-Methylglutaryl-CoA Synthase 2 (HMGCS2), HMGCS2 (gene 3158); assay: LTEA_HepaRG_HMGCS2: Life Technologies and Expression Analysis (LTEA) Assay for 3-Hydroxy-3-Methylglutaryl-CoA Synthase 2 (HMGCS2) using HepaRG (AID 2283504)
# How it was run: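 qRT-PCR read-out of HMGCS2 transcript, normalised to three housekeeping genes, in HepaRG cells after 48 h chemical exposure. Eight-point curves from 100 uM, half-log dilutions, 0.5% DMSO vehicle; gain or loss fitted relative to DMSO baseline.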
# HGF (gene 3082) = assay: LTEA_HepaRG_HGF: Life Technologies and Expression Analysis (LTEA) Assay for Hepatocyte Growth Facto (HGF) using HepaRG (AID 2283505)
# How it was run: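 HepaRG, 48 h dosing, 8-pt half-log series from 100 uM in 0.5% DMSO, duplicates. Readout: TaqMan qRT-PCR of HGF mRNA, housekeeping-normalized; bidirectional curve fit vs DMSO baseline.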
# [2] = read-out: Intercellular Adhesion Molecule 1 (ICAM1), ICAM1 (gene 3383); assay: LTEA_HepaRG_ICAM1: Life Technologies and Expression Analysis (LTEA) Assay for Intercellular Adhesion Molecule 1 (ICAM1) using HepaRG (AID 2283507)
# How it was run: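 HepaRG, 48 h exposure, 8-pt half-log series from 100 uM, 0.5% DMSO vehicle, duplicates. Readout: TaqMan qRT-PCR mRNA, housekeeping-normalized (ACTB/GAPDH/POLR2A). Bidirectional curve fit vs DMSO baseline.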
# [3] = read-out: Insulin-like growth factor-binding protein 1 (IGFBP1), IGFBP1 (gene 3484); assay: LTEA_HepaRG_IGFBP1: Life Technologies and Expression Analysis (LTEA) Assay for Insulin-like growth factor-binding protein 1 (IGFBP1) using HepaRG (AID 2283508)
# How it was run: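 qRT-PCR mRNA read-out (TaqMan, Fluidigm array), normalised to three housekeeping genes; HepaRG cells, 48 h exposure, 8-pt half-log series from 100 uM, 0.5% DMSO vehicle; bidirectional curve fit vs DMSO baseline.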
# [4] = read-out: Interleukin 6 (IL6), IL6 (gene 3569); assay: LTEA_HepaRG_IL6: Life Technologies and Expression Analysis (LTEA) Assay for Interleukin 6 (IL6) using HepaRG (AID 2283509)
# How it was run: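 qRT-PCR read-out of IL6 transcript, normalized to three housekeeping genes, after 48 h chemical exposure of HepaRG cells; 8-point half-log series, top 100 uM, 0.5% DMSO vehicle. Bidirectional curve fitting against DMSO baseline.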
# [5] = read-out: Interleukin 6 Receptor (IL6R), IL6R (gene 3570); assay: LTEA_HepaRG_IL6R: Life Technologies and Expression Analysis (LTEA) Assay for Interleukin 6 Receptor (IL6R) using HepaRG (AID 2283510)
# How it was run: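 HepaRG, 48 h exposure, 8-pt half-log series, top 100 uM, 0.5% DMSO vehicle, duplicates. Read-out: TaqMan qRT-PCR of IL6R transcript, housekeeping-gene normalized. Gain or loss fitted relative to DMSO baseline.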
# [6] = read-out: Potassium channel subfamily K member 1 (KCNK1), KCNK1 (gene 3775); assay: LTEA_HepaRG_KCNK1: Life Technologies and Expression Analysis (LTEA) Assay for Potassium channel subfamily K member 1 (KCNK1) using HepaRG (AID 2283511)
# How it was run: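 HepaRG, 48 h exposure, 8-pt half-log series top 100 uM, 0.5% DMSO vehicle, duplicates. Readout: KCNK1 transcript by qRT-PCR (Fluidigm array), housekeeping-normalized; bidirectional curve fit relative to DMSO baseline.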
# [7] = read-out: Keratin 19 (KRT19), KRT19 (gene 3880); assay: LTEA_HepaRG_KRT19: Life Technologies and Expression Analysis (LTEA) Assay for Keratin 19 (KRT19) using HepaRG (AID 2283512)
# How it was run: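 HepaRG, 48 h chemical exposure, 8-pt half-log CRC from 100 uM, 0.5% DMSO vehicle, duplicates. Readout: TaqMan qRT-PCR of KRT19 mRNA, housekeeping-normalized (ACTB/GAPDH/POLR2A). Bidirectional fit vs DMSO baseline.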
# [8] = read-out: JUN Transcription Factor, JUN (gene 3725); assay: LTEA_HepaRG_JUN: Life Technologies and Expression Analysis (LTEA) Assay for JUN Transcription Factor using HepaRG (AID 2283513)
# How it was run: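 HepaRG, 48 h exposure, 8-pt half-log series top 100 uM, 0.5% DMSO, duplicate. JUN mRNA by qRT-PCR (Fluidigm), housekeeping-normalized (ACTB/GAPDH/POLR2A); bidirectional curve fit vs DMSO baseline.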
# [9] = read-out: Lipase C (LIPC), LIPC (gene 3990); assay: LTEA_HepaRG_LIPC: Life Technologies and Expression Analysis (LTEA) Assay for Lipase C (LIPC) using HepaRG (AID 2283514)
# How it was run: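 HepaRG, 48 h exposure, 8-pt half-log series from 100 uM in 0.5% DMSO, duplicates. Readout: LIPC mRNA by Fluidigm qRT-PCR, housekeeping-normalized (ACTB/GAPDH/POLR2A). Gain or loss fitted bidirectionally against DMSO baseline.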
# [10] = read-out: matrix metalloproteinase-10 (MMP10), MMP10 (gene 4319); assay: LTEA_HepaRG_MMP10: Life Technologies and Expression Analysis (LTEA) Assay for matrix metalloproteinase-10 (MMP10) using HepaRG (AID 2283517)
# How it was run: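 Transcript levels come from Fluidigm qRT-PCR normalized to three housekeeping genes, with curves fitted bidirectionally against 0.5% DMSO. Human HepaRG cells were dosed for 48 hours at concentrations up to 100 uM.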
# MYC, MYC (gene 4609) = assay: LTEA_HepaRG_MYC: Life Technologies and Expression Analysis (LTEA) Assay for MYC using HepaRG (AID 2283518)
# How it was run: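 qRT-PCR read-out of MYC transcript (Fluidigm TaqMan, housekeeping-normalized) after 48 h chemical exposure of HepaRG cells; eight concentrations, top 100 uM, half-log steps. Bidirectional curve fitting against 0.5% DMSO vehicle baseline.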
# [11] = read-out: matrix metalloproteinase-3 (MMP3), MMP3 (gene 4314); assay: LTEA_HepaRG_MMP3: Life Technologies and Expression Analysis (LTEA) Assay for matrix metalloproteinase-3 (MMP3) using HepaRG (AID 2283519)
# How it was run: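 qRT-PCR read-out of MMP3 mRNA (normalised to three housekeeping genes) in HepaRG liver cells after 48 h chemical exposure; 8-point half-log series, top 100 uM, 0.5% DMSO vehicle. Bidirectional curve fitting against DMSO baseline.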
# [12] = read-out: Paternally Expressed 10 (PEG10), PEG10 (gene 23089); assay: LTEA_HepaRG_PEG10: Life Technologies and Expression Analysis (LTEA) Assay for Paternally Expressed 10 (PEG10) using HepaRG (AID 2283520);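 for AC50: PEG10 transcript by qRT-PCR normalised to ACTB GAPDH and POLR2A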
# How it was run: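 qRT-PCR read-out: PEG10 mRNA normalised to three housekeeping genes, fitted bidirectionally against 0.5% DMSO vehicle. HepaRG cells received test chemicals for 48 h in serum-free induction medium, 8 points, top 100 uM, half-log steps.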
# [13] = read-out: Nuclear factor NF-kappa-B p105 subunit (Homo sapiens) (UniProt P19838); assay: LTEA_HepaRG_NFKB1: Life Technologies and Expression Analysis (LTEA) Assay for Nuclear Factor Kappa B Subunit 1 (NFKB1) using HepaRG (AID 2283521);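 for outcome: TaqMan qRT-PCR transcript normalised to ACTB GAPDH and POLR2A housekeeping genes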
# How it was run: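 Differentiated human HepaRG cells were exposed for 48 h in serum-free induction medium to eight concentrations (top 100 uM, half-log steps, 0.5% DMSO), in duplicate. NFKB1 mRNA was measured by TaqMan qRT-PCR, normalized to ACTB/GAPDH/POLR2A, and fitted bidirectionally against DMSO.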
# [14] = read-out: Protein phosphatase 2A (PPP2R4), PTPA (gene 5524); assay: LTEA_HepaRG_PPP2R4: Life Technologies and Expression Analysis (LTEA) Assay for Protein phosphatase 2A (PPP2R4) using HepaRG (AID 2283522)
# How it was run: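 HepaRG, 48 h exposure, 8-pt half-log series from 100 uM, 0.5% DMSO vehicle, duplicates. Readout: PPP2R4 mRNA, Fluidigm qRT-PCR, housekeeping-normalized. Bidirectional curve fit vs DMSO baseline.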
# [15] = read-out: Phosphatase and tensin (PTEN), PTEN (gene 5728); assay: LTEA_HepaRG_PTEN: Life Technologies and Expression Analysis (LTEA) Assay for Phosphatase and tensin (PTEN) using HepaRG (AID 2283523)
# How it was run: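 HepaRG, 48 h exposure, 8-pt half-log series from 100 uM top, 0.5% DMSO vehicle, duplicates. Readout: Fluidigm qRT-PCR of PTEN transcript; housekeeping normalization (ACTB, GAPDH, POLR2A). Gain or loss fitted relative to DMSO baseline.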
# [16] = read-out: solute carrier (SLC22A1), SLC22A1 (gene 6580); assay: LTEA_HepaRG_SLC22A1: Life Technologies and Expression Analysis (LTEA) Assay for solute carrier (SLC22A1) using HepaRG (AID 2283524)
# How it was run: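 qRT-PCR readout (TaqMan, Fluidigm arrays) of SLC22A1 transcript, normalized to three housekeeping genes; bidirectional curve fit relative to 0.5% DMSO vehicle. Differentiated human HepaRG cells, 48 h chemical exposure, top concentration 100 uM, half-log steps, eight points.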
# [17] = read-out: NAD(P)H dehydrogenase [quinone] 1 (NQO1), NQO1 (gene 1728); assay: LTEA_HepaRG_NQO1: Life Technologies and Expression Analysis (LTEA) Assay for NAD(P)H dehydrogenase [quinone] 1 (NQO1) using HepaRG (AID 2283526)
# How it was run: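 qRT-PCR read-out (Fluidigm TaqMan), normalized to three housekeeping genes, after 48 h chemical exposure of HepaRG cells. Concentrations: eight points, top 100 uM, half-log steps, 0.5% DMSO vehicle. Gain or loss of signal fitted relative to DMSO.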
# [18] = read-out: succinate dehydrogenase complex iron sulfur subunit B (SDHB), SDHB (gene 6390); assay: LTEA_HepaRG_SDHB: Life Technologies and Expression Analysis (LTEA) Assay for succinate dehydrogenase complex iron sulfur subunit B (SDHB) using HepaRG (AID 2283528)
# How it was run: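 HepaRG, 48 h exposure, 8-pt half-log series from 100 uM in 0.5% DMSO, duplicates. Readout: SDHB mRNA by Fluidigm qRT-PCR vs housekeeping genes; bidirectional fit relative to DMSO.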
# Chain of Nuclear factor NF-kappa-B p105 subunit (Homo sapiens) (P19838 whole entry, looked up): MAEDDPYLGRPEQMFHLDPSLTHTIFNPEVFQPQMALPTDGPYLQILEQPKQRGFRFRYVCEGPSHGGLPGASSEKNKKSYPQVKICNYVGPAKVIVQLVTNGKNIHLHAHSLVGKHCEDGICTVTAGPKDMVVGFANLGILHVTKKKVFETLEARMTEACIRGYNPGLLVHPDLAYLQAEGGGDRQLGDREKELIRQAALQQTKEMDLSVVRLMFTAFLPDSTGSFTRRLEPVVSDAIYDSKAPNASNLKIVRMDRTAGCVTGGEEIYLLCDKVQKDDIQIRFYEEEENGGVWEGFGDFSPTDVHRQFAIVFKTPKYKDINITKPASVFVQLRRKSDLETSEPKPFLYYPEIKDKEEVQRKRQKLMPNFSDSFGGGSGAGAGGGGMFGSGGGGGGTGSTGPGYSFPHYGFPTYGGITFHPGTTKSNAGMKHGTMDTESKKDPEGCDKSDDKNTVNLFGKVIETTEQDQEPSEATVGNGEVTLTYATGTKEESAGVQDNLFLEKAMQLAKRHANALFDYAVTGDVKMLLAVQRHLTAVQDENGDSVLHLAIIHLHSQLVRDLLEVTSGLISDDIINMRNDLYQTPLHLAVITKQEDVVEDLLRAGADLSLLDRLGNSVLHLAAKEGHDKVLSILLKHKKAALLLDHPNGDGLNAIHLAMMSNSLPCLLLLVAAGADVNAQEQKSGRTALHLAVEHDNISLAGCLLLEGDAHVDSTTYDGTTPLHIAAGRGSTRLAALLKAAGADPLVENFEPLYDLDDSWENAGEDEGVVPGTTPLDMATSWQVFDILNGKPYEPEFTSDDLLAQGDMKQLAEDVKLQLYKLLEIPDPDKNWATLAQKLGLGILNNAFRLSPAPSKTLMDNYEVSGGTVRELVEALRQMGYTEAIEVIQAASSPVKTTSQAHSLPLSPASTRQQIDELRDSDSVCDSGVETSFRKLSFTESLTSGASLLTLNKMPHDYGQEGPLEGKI
structure (smiles),measurement,setting,value
COc1cc(-c2ccc(N)c(OC)c2)ccc1N,AC50,[1],42.7 µM (active)
same,outcome,[1],inactive
same,outcome,HGF (gene 3082),inactive
same,outcome,[2],inactive
same,AC50,[3],86.9 µM (active)
same,outcome,[3],inactive
same,AC50,[4],13 µM (active)
same,outcome,[4],inactive
same,outcome,[5],inactive
same,outcome,[6],inactive
same,AC50,[7],42.3 µM (active)
same,outcome,[7],inactive
same,AC50,[8],50 µM (active)
same,outcome,[8],inactive
same,AC50,[9],50 µM (active)
same,outcome,[9],inactive
same,outcome,[10],inactive
same,AC50,"MYC, MYC (gene 4609)",50 µM (active)
same,outcome,"MYC, MYC (gene 4609)",inactive
same,AC50,[11],39.3 µM (active) and 2.3 µM (active)
same,AC50,[12],50 µM (active)
same,outcome,[13],inactive
same,outcome,[14],inactive
same,outcome,[15],inactive
same,AC50,[16],50 µM (active)
same,outcome,[16],inactive
same,outcome,[17],inactive
same,outcome,[18],inactive
O=C(O)C(Cl)(Cl)Cl,outcome,[1],inactive
same,outcome,HGF (gene 3082),inactive
same,outcome,[2],inactive
same,outcome,[3],inactive
same,outcome,[4],inactive
same,outcome,[5],inactive
same,outcome,[6],inactive
same,outcome,[7],inactive
same,outcome,[8],inactive
same,outcome,[9],inactive
same,outcome,[10],inactive
same,outcome,"MYC, MYC (gene 4609)",inactive
same,outcome,[11],inactive
same,outcome,[12],inactive
same,outcome,[14],inactive
same,outcome,[15],inactive
same,outcome,[16],inactive
same,outcome,[17],inactive
same,outcome,[18],inactive
O=[N+]([O-])c1ccc(O)c([N+](=O)[O-])c1,AC50,[1],22.9 µM (active)
same,outcome,HGF (gene 3082),inactive
same,outcome,[2],inactive
same,AC50,[3],13.3 µM (active)
same,AC50,[4],60.3 µM (active)
same,AC50,[5],17.7 µM (active)
same,outcome,[6],inactive
same,outcome,[7],inactive
same,outcome,[8],inactive
same,AC50,[9],12 µM (active)
same,outcome,[10],inactive
same,AC50,"MYC, MYC (gene 4609)",89.6 µM (active)
same,outcome,[11],inactive
same,AC50,[12],13.2 µM (active)
same,AC50,[13],13 µM (active)
same,AC50,[14],13.1 µM (active)
same,AC50,[15],31.8 µM (active)
same,AC50,[16],25.2 µM (active)
same,AC50,[17],12.7 µM (active)
same,AC50,[18],13 µM (active)
Oc1cccc2cccnc12,outcome,[1],inactive
same,outcome,HGF (gene 3082),inactive
same,outcome,[2],inactive
same,outcome,[3],inactive
same,outcome,[4],inactive
same,outcome,[5],inactive
same,outcome,[6],inactive
same,outcome,[7],inactive
same,outcome,[8],inactive
same,outcome,[9],inactive
same,outcome,[10],inactive
same,outcome,"MYC, MYC (gene 4609)",inactive
same,outcome,[11],inactive
same,outcome,[12],inactive
same,outcome,[14],inactive
same,outcome,[15],inactive
same,outcome,[16],inactive
same,outcome,[17],inactive
same,outcome,[18],inactive
